Records with an inconclusive call do not appear. Active and inactive are the calls of the source. Unless noted, calls come from the whole dose curve; as a rule, active = well fitted cell-killing curve with a large enough effect; inconclusive = small, poorly fitted or top-dose-only effect, or effect the other way; inactive = no such curve, though single readings can be large or run the other way.
Experiments:
[1] = Quantitative High-Throughput drug screen in 47 multiple myeloma cell lines against the NCATS MIPE library collection: XG1_PLB cell viability assay (AID 1919866); note: nearly all actives have a fitted effect of over 35% in size
Summary of the method: (§1)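 ATP-based CellTiter-Glo luminescence after 48 h drug exposure (37 °C, 5% CO2) of 500 myeloma cells per well. DMSO-only wells set 100% viability, media-only wells 0%; MIPE 4.0 library added by pin tool.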

[2] = Quantitative High-Throughput drug screen in 47 multiple myeloma cell lines against the NCATS MIPE library collection: VP6_DJ cell viability assay (AID 1919867); note: nearly all actives have a fitted effect of over 40% in size
Summary of the method: as §1

[3] = Quantitative High-Throughput drug screen in 47 multiple myeloma cell lines against the NCATS MIPE library collection: UTMC2_PLB cell viability assay (AID 1919868); conditions: CellTiter-Glo ATP luminescence, 48 h; viability (% of DMSO control): at 45.8 µM (top of the series) unless noted; note: nearly all actives have a fitted effect of over 55% in size
Summary of the method: as §1

[4] = Quantitative High-Throughput drug screen in 47 multiple myeloma cell lines against the NCATS MIPE library collection: PE2_PLB cell viability assay (AID 1919869); note: nearly all actives have a fitted effect of over 35% in size
Summary of the method: as §1

[5] = Quantitative High-Throughput drug screen in 47 multiple myeloma cell lines against the NCATS MIPE library collection: PCM6_Riken cell viability assay (AID 1919870); note: nearly all actives have a fitted effect of over 30% in size
Summary of the method: as §1

[6] = Quantitative High-Throughput drug screen in 47 multiple myeloma cell lines against the NCATS MIPE library collection: RPMI8226_ATCC cell viability assay (AID 1919871); note: nearly all actives have a fitted effect of over 30% in size
Summary of the method: as §1

[7] = Quantitative High-Throughput drug screen in 47 multiple myeloma cell lines against the NCATS MIPE library collection: OPM2_DSMZ cell viability assay (AID 1919872); note: nearly all actives have a fitted effect of over 30% in size
Summary of the method: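 Steps: seed 500 cells per well; pin-transfer MIPE 4.0 library; incubate 48 h at 37C, 5% CO2, humidified; add CellTiter-Glo, 5 min room temperature; read luminescence.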

[8] = Quantitative High-Throughput drug screen in 47 multiple myeloma cell lines against the NCATS MIPE library collection: KMS11_JCRBsus cell viability assay (AID 1919873); note: nearly all actives have a fitted effect of over 50% in size
Summary of the method: as §1

[9] = Quantitative High-Throughput drug screen in 47 multiple myeloma cell lines against the NCATS MIPE library collection: KMS28BM_JCRB cell viability assay (AID 1919874); note: nearly all actives have a fitted effect of over 35% in size
Summary of the method: as §1

[10] = qHTS for identification of novel therapeutic agents for treatment of microphthalmiaassociated transcription factor (MiT) renal cell carcinoma (RCC) (AID 1963991; calls by dose curve); conditions: CellTiter-Glo, 48 h; for Potency: active = Z-AUC below -0.8 in all three lines; for z-score: stronger effect = lower value
Summary of the method: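 Three TFE3-fusion RCC cell lines (UOK109, UOK124, UOK145), 500 cells/well, were exposed to the 1912-compound MIPE 4.0 library for 48 hours at 37 C. Viability was read by CellTiter-Glo luminescence, normalised to DMSO (100%) and empty wells (0%), with 11-concentration curve fits.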

[11] = qHTS drug screen for cell cycle checkpoint inhibitors in PARPi-resistant BRCA-mutant ovarian cancer cell lines. (AID 1963452; calls by dose curve); conditions: PEO1/OlaR viability, CellTiter-Glo luminescence, 96 h; for Z-AUC: stronger effect = lower value
Summary of the method: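 PEO1, PEO4 and PEO1/OlaR ovarian cancer cells, 600 per well, exposed 96 h at 37C to a dilution series. Viability read by CellTiter-Glo luminescence, normalized to DMSO and empty wells; activity summarized as Z-AUC.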

[12] = TFE3-RCC UOK109 viability, measured here: UOK109 Z-AUC
[13] = TFE3-RCC viability, measured here: UOK124 Z-AUC
[14] = TFE3-RCC viability, measured here: UOK145 Z-AUC
[15] = measured here: PEO1 parental Z-AUC
Potency is the fitted concentration of half-maximal effect.

Compound | Potency [1] | Potency [2] | Potency [3] | Potency [4] | Potency [5] | Potency [6] | Potency [7] | Potency [8] | Potency [9] | Potency ([10]; TFE3-RCC UOK109 viability) | z-score [10, 12] | z-score [10, 13] | z-score [10, 14] | Z-AUC [11] | Z-AUC [11, 15] | Z-AUC ([11]; measured here: PEO4 Z-AUC) | Potency [11]
COC(=O)[C@]12CCC(C)(C)C[C@@H]1[C@@H]1C(=O)C=C3[C@@]4(C)C=C(C#N)C(=O)C(C)(C)[C@@H]4CC[C@@]3(C)[C@]1(C)CC2 | 166 nM (active) | 264 nM (active) | 372 nM (active) | 332 nM (active) | 332 nM (active) | 526 nM (active) | 833 nM (active) | 187 nM (active) | 264 nM (active) | 1180 nM (active) | -1.73 | -1.69 | -1.96 |  |  |  | 
Cc1nc2cnc3ccc(C#Cc4cccnc4)cc3c2n1-c1ccc(C(C)(C)C#N)cc1 | 10.5 nM (active) | 74.3 nM (active) | 20.9 nM (active) | 13.2 nM (active) | 66.2 nM (active) | 83.3 nM (active) | 187 nM (active) |  | 372 nM (active) | 118 nM (active) | -1.96 | -4.34 | -2.15 |  |  |  | 
CCOc1cc2ncc(C#N)c(Nc3ccc(F)c(Cl)c3)c2cc1NC(=O)C=CCN(C)C | 10500 nM (active) | 4690 nM (active) | 296 nM (active) | 5900 nM (active) | 1660 nM (active) | 10500 nM (active) | 14800 nM (active) | 2640 nM (active) | 3320 nM (active) | 11.8 nM (active) | -2.91 | -1.47 | -1.07 |  |  |  | 
Cc1cc(N2CCOCC2)cc2[nH]c(-c3c(NC[C@@H](O)c4cccc(Cl)c4)cc[nH]c3=O)nc12 | 187 nM (active) | 148 nM (active) | 66.2 nM (active) | 148 nM (active) | 332 nM (active) | 469 nM (active) | 3720 nM (active) | 26.4 nM (active) |  |  |  |  |  | -0.44 (inactive) | -0.435 | -0.57 | 
CCOc1ccccc1OCCNC(C)Cc1ccc(OC)c(S(N)(=O)=O)c1 (stereo not given) | inactive | inactive | inactive | inactive | inactive | inactive | inactive | inactive |  |  | -0.0547 | 0.341 | 2.03 |  |  |  | 
O=C(O)c1ccc2c(c1)nc(Nc1cccc(Cl)c1)c1ccncc12 | 4180 nM (active) | 5900 nM (active) | 2640 nM (active) | 2640 nM (active) | 2640 nM (active) | 18700 nM (active) | 20900 nM (active) | 7430 nM (active) |  |  |  |  |  | -0.0299 (inactive) | -0.574 | -0.726 | 
COCCn1c2c([n+](Cc3cnccn3)c1C)C(=O)c1ccccc1C2=O | 7.4 nM (active) | 14.8 nM (active) | 41.8 nM (active) | 18.7 nM (active) | 23.5 nM (active) | 23.5 nM (active) | 59 nM (active) | 13.2 nM (active) | 14.8 nM (active) | 83.3 nM (active) | -3.55 | -3.42 | -3.23 |  | -3.26 | -3.48 | 49 nM (active)
CC(C)c1cc(-c2n[nH]c(=O)n2-c2ccc3c(ccn3C)c2)c(O)cc1O | 29.6 nM (active) | 20.9 nM (active) | 52.6 nM (active) | 37.2 nM (active) | 23.5 nM (active) | 37.2 nM (active) | 41.8 nM (active) | 16.6 nM (active) | 41.8 nM (active) | 74.3 nM (active) | -1.34 | -0.923 | -1.27 | -0.89 (inactive) | -1.07 | 0.105 | 
O=C(Nc1ncc(-c2cc(C(F)F)nn2-c2c(Cl)cccc2Cl)s1)C1CC1 | 105 nM (active) | 418 nM (active) | 526 nM (active) | 590 nM (active) | 662 nM (active) | 1660 nM (active) | 1050 nM (active) | 187 nM (active) | 296 nM (active) | 935 nM (active) | -1.06 | -1.43 | -1.27 | -1.34 (inactive) | -1.49 | -1.31 | 
COc1cc(=C2C=c3ccccc3=N2)[nH]c1=Cc1[nH]c(C)cc1C | 2090 nM (active) | 1660 nM (active) | 2090 nM (active) | 1480 nM (active) | 5900 nM (active) | 1660 nM (active) | 4180 nM (active) | 1050 nM (active) | 935 nM (active) | 8330 nM (active) | -1.08 | -0.978 | -0.974 |  |  |  | 
CC=C1NC(=O)[C@H]2CSSCCC=C[C@H](CC(=O)N[C@H](C(C)C)C(=O)N2)OC(=O)[C@H](C(C)C)NC1=O | 26.4 nM (active) | 1 nM (active) | 33.2 nM (active) | 59 nM (active) | 1 nM (active) | 26.4 nM (active) | 29.6 nM (active) | 18.7 nM (active) | 16.6 nM (active) | 33.2 nM (active) | -2.23 | -4.08 | -2.33 |  |  |  | 

Reference: PubChem BioAssay (NCATS)
